# Compounds without any hit were thinned out: in the full panel of roughly 83,000, 20% have a hit.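 Results are percent growth after 48 hours of single-concentration exposure. 100 means growth as in untreated cells, lower positive values show inhibition; negative values down to -100 show cell death.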 A number with no mark means an inactive call. Calls of active or inactive are those of the source.
# Test system: SNB-75 CNS
# Test: NCI-60 one-dose screen, 48 h (100 = growth as untreated, 0 = no growth, -100 = all killed)
# Details: 10 µM unless noted
# Procedure: Growth inhibition of the SNB-75 human tumor cell line is measured as a screen for anti-cancer activity. Cells are grown in 96 well plates and exposed to the test compound for 48 hours. Compounds are tested at a single concentration, which is 10^-5 M for most compounds. The reported endpoint is percent growth (GI% or GIPRCNT), where numbers from 0 - 100% represent growth inhibition, and numbers from -100% - 0 represent cell death. For example, a value of 40 represents 60% growth inhibition. A value of 0 means no net growth occurred over the course of the experiment. A value of -40 indicates 40% of cells at the beginning of the experiment died by the end of the experiment. A value of -100 means all cells are dead at the end of the experiment.
# NCI-60 Human Tumor Cell Lines Screen was performed using the standard one-dose NCI protocol, which is described in more detail at https://dtp.cancer.gov/discovery_development/nci-60/default.htm.
# Compounds with GIPRCNT values below 10 were considered active. Activity score was based on GIPRCNT using the following formula: […]
# Score is 0 for GIPRCNT values of 100 or above, 50 for GIPRCNT values of 0, and 100 for GIPRCNT values of -100.
row,SMILES,growth
1,O=C(Nc1ncc(Cc2cccc(C(F)(F)F)c2)s1)C1COc2ccccc2O1 (stereo not given),83.3%
2,COc1ccc(C(O)(CCC(C)C)C(CN2CCOCC2)c2ccc(Cl)cc2)cc1 (stereo not given),74.4%
3,COC(=O)c1c2c(c(C)[n+]([O-])c1C)C(=O)C=C(NCc1ccc(F)c(F)c1)C2=O,-96.7% (active)
4,O=C(Nc1ccc(C23CC4CC(CC(c5ccccc5)(C4)C2)C3)cc1)c1cccs1,98.6%
5,CN1CCN(Cc2ccc(C(=O)Nc3cncc(C#Cc4cnc(N)c5ccccc45)c3)cc2C(F)(F)F)CC1,-96.4% (active)
6,C[n+]1c2ccccc2nc2ccc(NCCO)cc21,98.8%
7,COc1ccc(/C=C/C(=O)c2ccc3cc(OC)c(OC)cc3c2)cc1OC,49.7%
8,COC(=O)C1(C)COP(=O)(Nc2ccc(OC)cc2)OC1 (stereo not given),92.1%
9,COC(=O)/C(CCC=C(C)C)=C1\[C@@H](OC(C)=O)C[C@@]2(C)[C@H]1C[C@@H](O)[C@H]1[C@@]3(C)CC[C@H](NCc4ccccc4)[C@@H](C)[C@@H]3CC[C@@]12C,65.1%
10,COc1cc(/C=C/C(=O)N2c3ccccc3CC2C)c(OC)c2c1OCO2 (stereo not given),97.2%
11,CSc1nc2c(c(=O)[nH]1)N=C1c3ccccc3C(=O)C1C(c1ccc(F)cc1)N2 (stereo not given),26.8%
12,COc1cccc2cc(N(C)c3nc(C)nc4ccsc34)ccc12,36%
13,Cc1cccc2c(=O)c3c(sc12)c(N1CCNCC1)nc1ccccc13,50%
14,COc1ccc(-c2nsc3c2NC(=O)CC3c2ccc3c(c2)OCCO3)cc1 (stereo not given),35.1%
15,Cc1ccc(Cn2c(N3CCC(C(=O)NCc4cccs4)CC3)nc3ccccc32)cc1,77.5%
16,CC(=O)c1ccc2oc(=O)n(Cc3ccc(C#N)cc3)c(=O)c2c1,87.3%
17,CC(C)[C@H](NC(=O)Cn1cc(C(=O)O)nn1)C(=O)O,104%
18,COC(=O)c1ccc(NC(=O)CSc2nc3ccccc3c(=O)n2-c2ccccc2)cc1,92.1%
19,COc1ccc(Cn2c(Br)c3c(c2Br)-c2nc(N)sc2CC3)cc1,38.2%
20,Cc1cc2c(c(C)c1Cl)C(=O)/C(=C/c1ccco1)O2,76.7%

row,SMILES,growth
1,Cn1nc(C(F)(F)F)c(-c2ccc(Cl)c(C(F)(F)F)c2)c1-c1ccc(OCc2ccc(Cl)cc2)cc1O,47.7%
2,N#C/C(=C\c1c(-c2ccccc2)[nH]c2ccccc12)S(=O)(=O)c1ccccc1,12.4%
3,OCCNc1nc(Nc2ccc(C3=NN(c4cc(Cl)cc(Cl)c4)C(c4ccc(C(F)(F)F)cc4)C3)cc2)nc(N2CCOCC2)n1 (stereo not given),68.4%
4,CC1=CCC(OC(=O)C(C)(C)CCC(O)(C(=O)OC2(C(C)C)CCC3(C)OC3C2)C(C)C)(C(C)C)CC1 (stereo not given),-98% (active)
5,O=C(CCN1C(=O)c2ccccc2C1=O)Nc1ccc(Cl)cc1,94.5%
6,Nc1ccc(C2c3ccccc3Oc3ccccc32)cc1,84.5%
7,COc1ccc(-c2nc(N3CCN(C(=O)C4CCCCC4)CC3)c3c4c(sc3n2)CCCC4)cc1,-66.3% (active)
8,COC(=O)c1c2c(c(C)[n+]([O-])c1C)C(=O)C(NCc1ccc(Br)cc1)=CC2=O,84.5%
9,COC(=O)c1cc2c(n1Cc1ccccc1)-c1oncc1CCC2,67.2%
10,COc1cc(/C(C#N)=C/c2nc3c(N4CCOCC4)nc(Cl)nc3n2C)cc(OC)c1OC,-9.92% (active)
11,O=C(COc1cc(O)c2c(=O)cc(-c3ccccc3)oc2c1)Nc1ccccc1C(F)(F)F,-4.06% (active)
12,CC[C@H](C)[C@@H](C(=O)OC)n1cc(CNC(=O)[C@@H](Cc2ccccc2)NC(=O)OCc2ccccc2)nn1,101%
13,O=c1c2cc(F)ccc2sc2c(NCCN3CCCC3)nc3ccccc3c12,77.6%
14,N#C/C(=C\c1c(-c2ccccc2)[nH]c2ccccc12)C(=O)c1ccccc1,16.8%
15,CCCCCCCCCCOC(=O)c1ccccc1C(=O)OCCCC,81.9%
16,CCCC(c1nnnn1C1CCCCC1)N1CCN(C(=O)c2ccco2)CC1 (stereo not given),76.7%
17,CC1=C(C(=O)OCC2CCN(C(=O)OC(C)(C)C)CC2)[C@H](c2cccc(C#N)c2)C2=C(CC(C)(C)CC2=O)N1,62.5%
18,COc1cc(CNC(=O)c2ccsc2Nc2ccnc(C(F)(F)F)c2)ccc1O,101%
19,COc1ccc(N)c(-c2cc3c(c4c2[nH]c2ccc(OC)cc24)CCCC3)c1,70.9%
20,CC/C(=C(\CC)c1ccc(OCC[N+](C)(C)C)cc1)c1ccc(OC)cc1,31.2%
